# Screens: PubChem BioAssay, Broad Institute
# C diff HTS: C. difficile growth inhibition; Clostridium difficile clinical isolate growth, OD600, 24 h; stronger effect = lower value; growth activity, negative = inhibition, % at 16 µg/mL (by protocol); 0.25% of 86,000 active; AID 1259249;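 active means mean growth activity at or below -80% and every replicate also at or below -80%; inconclusive means mean at or below -80% but some replicate above -80%; inactive means mean growth activity above -80%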;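 further: 0% = DMSO wells and -100% = levofloxacin 16 µg/mL wells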
# T cruzi growth-1: inhibitors of T. cruzi proliferation; T. cruzi beta-gal in NIH3T3, GalScreen luminescence, 90 h; inhibition, % at 8.34 µM; 5.9% of 77,000 active; AID 624255;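 active means mean inhibition above about 93%, with at least 55% of replicates each passing it, limit read from the data, passing the limit was not always enough; inconclusive means only one of those two conditions holds; inactive means neither condition holds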
# Pf Dd2 inh: P. falciparum Dd2 growth inhibition. SYBR Green, 72 h; stronger effect = lower value. activity change, % at 10 µM. 2.3% of 94,000 active; in the data active means activity change below about -80%; inconclusive means no clear call, values can overlap the other calls
# T cruzi growth-2: inhibitors of T. cruzi proliferation; shares compounds with T cruzi growth-1; T. cruzi beta-gal in NIH3T3, GalScreen luminescence, 90 h; inhibition, % at 8.35 µM; 72% of 5,600 active; AID 651739;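 active means mean replicate inhibition above about 95% and at least 55% of replicates individually reaching it, limit read from the data; inconclusive means only one of the two criteria is met; inactive means neither criterion is met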
# T cruzi growth-3: blocks T. cruzi growth in NIH3T3 host cells | shares compounds with T cruzi growth-1 | T. cruzi beta-gal in NIH3T3, GalScreen luminescence, 90 h | inhibition, % at 2.09 µM | 21% of 5,600 active;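 active means mean inhibition above about 95%, with at least 55% of replicates also reaching it, limit read from the data; inconclusive means meets just one of the two conditions; inactive means meets neither condition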;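 further: plate controls were neutral control median for no effect and positive control median for full effect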
# 3T3 cytotox: cytotoxicity in mouse NIH/3T3 fibroblasts; shares compounds with T cruzi growth-1; NIH/3T3 viability, CellTiter-Glo ATP luminescence, 90 h; cytotoxicity (signal decrease), % at 8.35 µM; 14% of 5,600 active; AID 651742;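 active means mean signal decrease across replicates above about 35% based on untreated-well scatter, with enough replicates individually passing, limit read from the data; inconclusive means no rule stated though some were filed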;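 further: 0% = median of neutral control wells and 100% = median of positive control wells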
# NIH3T3 tox 2: kills mouse NIH/3T3 fibroblasts; inhibition, % at 24.9 µM; NIH/3T3 viability, CellTiter-Glo ATP luminescence, 90 h; 56% of 5,600 active; shares compounds with T cruzi growth-1;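 active means mean loss of cell viability signal at or above a set limit, and enough replicates individually reaching it; inconclusive means meets only the mean limit or only the replicate share; inactive means meets neither condition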;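 further: 0% = median of neutral control wells and 100% = median of positive control wells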
# The depositor's hits bear a star; ? = inconclusive; . = no result shown; + = active, no number. Only some compounds are listed: those with a hit (about 6.8% of all), similar ones and a draw of the others.
SMILES,C diff HTS,T cruzi growth-1,Pf Dd2 inh,T cruzi growth-2,T cruzi growth-3,3T3 cytotox,NIH3T3 tox 2
C[C@H](CO)N1C[C@H](C)[C@@H](CN(C)S(=O)(=O)c2cccs2)Oc2ccc(NC(=O)Nc3ccc(F)cc3)cc2C1=O,.,-49,-15,.,.,.,.
C[C@H]1CN([C@@H](C)CO)S(=O)(=O)c2ccc(-c3cccnc3)cc2O[C@@H]1CN(C)CC1CCOCC1,-5,.,-8,.,.,.,.
CCCNC(=O)N(C)C[C@@H]1Oc2cc(C#CC(C)(C)O)ccc2S(=O)(=O)N([C@@H](C)CO)C[C@@H]1C,-3,-7,-15,.,.,.,.
CC(C)C#Cc1ccc2c(c1)O[C@@H](CN(C)Cc1ccccc1)[C@@H](C)CN([C@@H](C)CO)S2(=O)=O,13,106*,-56,101*,95,21,103*
COc1cccc(NC(=O)N(C)C[C@@H]2Oc3cc(C#Cc4ccc(F)cc4)ccc3S(=O)(=O)N([C@@H](C)CO)C[C@H]2C)c1,7,105*,-44,109*,105*,48*,30*
COCC#Cc1ccc2c(c1)O[C@H](CN(C)Cc1ccccc1F)[C@@H](C)CN([C@H](C)CO)S2(=O)=O,-4,-18,-68,.,.,.,.
Cc1ccc(S(=O)(=O)Nc2ccc3c(c2)C(=O)N([C@@H](C)CO)C[C@H](C)[C@H](CN(C)S(=O)(=O)c2ccc(F)cc2)OCCCC[C@@H](C)O3)cc1,0,?,-67,105*,77,20,32*
CCCNC(=O)N1[C@@H]2c3ccc(-c4ccc(F)cc4)c(=O)n3C[C@@H]2[C@@H](CO)[C@@H]1C(=O)N1CCCCC1,-2,102*,.,0,0,-14,21
CNC[C@H]1Oc2c(NC(=O)Nc3ccc(F)cc3)cccc2C(=O)N([C@@H](C)CO)C[C@@H]1C,7,.,-4,.,.,.,.
CC(C)C#Cc1cnc2c(c1)C(=O)N([C@@H](C)CO)C[C@H](C)[C@@H](CN(C)C(=O)Nc1ccc(F)cc1)O2,-3,-13,-44,.,.,.,.
Cc1ccc(-c2ccc([C@@H]3[C@@H](CO)N4CCCCN(C(=O)c5ccc(F)cc5)C[C@@H]34)cc2)cc1,-6,107*,-6,101*,53,-12,57*
CN(C)CC#Cc1ccc([C@@H]2[C@H](CO)N3CCCCN(S(=O)(=O)c4ccccc4F)C[C@@H]23)cc1,3,103*,-48,110*,8,13,76*
Cc1ccccc1S(=O)(=O)N1CC[C@H]2[C@H](CO)Nc3ccc(-c4ccccc4F)cc3[C@H]21,3,109*,-7,99*,31,43*,103*
C[C@H]1CCCCO[C@H](CN(C)C(=O)Nc2ccc(F)cc2)[C@@H](C)CN([C@@H](C)CO)C(=O)c2cc(NC(=O)Nc3ccccc3)ccc2O1,0,?,-51,108*,88,15,11
COc1ccc(C#Cc2ccc3c(c2)[C@@H]2[C@@H](CCN2C(C)=O)[C@H](CO)N3)cc1,-6,.,-36,.,.,.,.
C[C@H](CO)N1C[C@H](C)[C@H](CN(C)C(=O)Nc2ccc(N3CCCCC3)cc2)OCc2cnnn2CCCC1=O,-5,-24,-6,.,.,.,.
Cc1ccc(S(=O)(=O)N[C@H]2CC[C@H](CCn3cc(-c4cccnc4)nn3)O[C@H]2CO)cc1,.,22,6,.,.,.,.
C[C@@H]1CN([C@H](C)CO)C(=O)CCCn2cc(nn2)CO[C@@H]1CN(C)C(=O)Nc1ccc(N2CCN(C)CC2)cc1,3,24,-5,.,.,.,.
C[C@H]1CN([C@@H](C)CO)C(=O)c2c(c3ccccc3n2C)-c2ccccc2CO[C@@H]1CN(C)C(=O)CCC(F)(F)F,4,39,-42,.,.,.,.
Fc1cccc(CN2C[C@@H]3N[C@H](C2)C3c2ccc(-c3cncnc3)cc2)c1 (stereo not given in full),-1,.,-52,.,.,.,.
Cc1ccc(S(=O)(=O)Nc2ccc3c(c2)C(=O)N([C@H](C)CO)C[C@H](C)[C@H](CN(C)C(=O)Nc2ccccc2)OCCCC[C@@H](C)O3)cc1,.,-47,-2,.,.,.,.
C[C@@H]1CN([C@@H](C)CO)C(=O)c2cccc(NC(=O)c3ccncc3)c2O[C@@H]1CN(C)Cc1ccc(Cl)c(Cl)c1,3,97*,-18,100*,84,-11,6
COc1cc(CN2CC3(CCN(C(C)=O)CC3)c3c([nH]c4cc(OC)ccc34)[C@H]2CO)cc(OC)c1,3,.,-56,.,.,.,.
C[C@H](O)C#Cc1ccc([C@H]2[C@H]3CN(C(=O)c4ccc(F)cc4)CCCCN3[C@H]2CO)cc1,-3,27,5,.,.,.,.
COc1ccc(-c2ccc3c(c2)[C@H]2[C@H](CCN2C(=O)NC2CCCC2)[C@H](CO)N3C)cc1,17,.,-78,.,.,.,.
SMILES,C diff HTS,T cruzi growth-1,Pf Dd2 inh,T cruzi growth-2,T cruzi growth-3,3T3 cytotox,NIH3T3 tox 2
COc1ccc(C#Cc2cnc3c(c2)C(=O)N([C@H](C)CO)C[C@@H](C)[C@@H](CN(C)C(=O)Nc2cccc(OC)c2)O3)cc1,4,?,-66,110*,82,-19,13
C[C@@H]1CN([C@@H](C)CO)C(=O)c2cc(NS(=O)(=O)c3ccc(Cl)cc3)ccc2O[C@@H](C)CCCCO[C@H]1CN(C)C(=O)CCC(F)(F)F,-20,42,-5,.,.,.,.
C[C@@H]1CCCCO[C@@H](CN(C)Cc2ccc(C(F)(F)F)cc2)[C@H](C)CN([C@H](C)CO)C(=O)c2cc(N(C)C)ccc2O1,13,?,-8,105*,91,4,59*
O=C(C[C@H]1C[C@H]2c3cc(NC(=O)C4CCOCC4)ccc3O[C@H]2[C@H](CO)O1)NCc1ccc(Cl)cc1,3,47,4,.,.,.,.
Cc1ccc(S(=O)(=O)Nc2cccc3c2O[C@H](CN(C)C(=O)Nc2ccc4c(c2)OCO4)[C@@H](C)CN([C@H](C)CO)C3=O)cc1,1,76,6,.,.,.,.
N#C[C@@H]1[C@@H](c2ccc(-c3ccc(F)cc3)cc2)[C@@H](CO)N1S(=O)(=O)Cc1ccccc1,3,99*,-31,97*,94,13,102*
O=C(Nc1cc(F)ccc1F)N1CCCCN2[C@@H](CO)[C@H](c3ccc(-c4ccncc4)cc3)[C@@H]2C1,6,69,10,.,.,.,.
O=C(C1CCC1)N1CC2(C1)[C@H](c1ccccc1)[C@@H](CO)N2C(=O)c1ccccn1,9,.,36,.,.,.,.
O=C(c1ccccc1)N1Cc2ccccc2[C@@H]2OC(c3ccc(OCCCO)cc3)=N[C@]2(Cc2ccccc2)C1=O,2,.,.,.,.,.,.
Cc1ccc(S(=O)(=O)N(C)C[C@H]2Oc3ccc(NC(=O)Cc4cn(C)c5ccccc45)cc3C(=O)N([C@H](C)CO)C[C@H]2C)cc1,-7,73,-28,.,.,.,.
C[C@H](CO)N1C[C@H](C)[C@H](CN(C)C(=O)Nc2ccccc2)OCc2ccccc2-c2c(n(C)c3ccccc23)C1=O,.,49,-14,.,.,.,.
N#C[C@@H]1[C@@H](c2ccccc2-c2cccc(F)c2)[C@H](CO)N1C(=O)CN1CCOCC1,3,.,32,.,.,.,.
O=C(C[C@@H]1C[C@@H]2c3cc(NC(=O)C4CCOCC4)ccc3O[C@@H]2[C@H](CO)O1)NCc1cc(F)ccc1F,4,52,23,.,.,.,.
C[C@H](CO)N1C[C@H](C)[C@H](CN(C)S(=O)(=O)c2ccccc2)Oc2cc(-c3cccc(F)c3)ccc2S1(=O)=O,6,120*,-56,97*,100*,19,34*
